Test results published in publication PMC7862700, “An all-to-all approach to the identification of sequence-specific readers for epigenetic DNA modifications on cytosine”.

Key:
Experiment in all cases: DAPPL (digital affinity profiling via proximity ligation, sequencing); 10 mM Tris-HCl pH 7.5, 50 mM NaCl, 1 mM DTT, 4% glycerol, room temperature, 30 min; GST-TFs on glutathione beads, 16-mer random dsDNA library, 0.1% formaldehyde crosslink after washing; high values mean tight binding
Conditions in all cases: protein: recombinant; tags: N-terminal GST; dsDNA, one strand shown
FLI1 = target: T1, FLI1 (Homo sapiens, UniProt Q01543 1-452)
T1 sequence: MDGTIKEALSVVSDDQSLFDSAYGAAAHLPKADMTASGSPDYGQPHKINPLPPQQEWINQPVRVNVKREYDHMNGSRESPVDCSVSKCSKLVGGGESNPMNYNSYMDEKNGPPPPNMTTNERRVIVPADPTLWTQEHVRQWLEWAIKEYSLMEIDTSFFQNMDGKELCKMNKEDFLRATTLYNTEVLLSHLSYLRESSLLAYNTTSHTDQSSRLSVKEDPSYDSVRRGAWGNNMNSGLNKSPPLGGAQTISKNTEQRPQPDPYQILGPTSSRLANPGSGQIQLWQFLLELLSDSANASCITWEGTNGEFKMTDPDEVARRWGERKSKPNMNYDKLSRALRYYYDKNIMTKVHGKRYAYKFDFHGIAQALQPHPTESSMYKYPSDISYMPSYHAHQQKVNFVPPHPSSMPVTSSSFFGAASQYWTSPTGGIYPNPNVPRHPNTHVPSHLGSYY
Outline: (§1)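 The binding signal reported is, for every hexamer, its read frequency for a factor over its read frequency for the tag-only sample. Reads came from pools of yeast-expressed, GST-fused human transcription factors on glutathione beads, barcoded with DNA and mixed with that sample, which were incubated with 200 nmole of a random double-stranded 16-mer DNA library in Tris/NaCl/DTT/glycerol buffer at room temperature for 30 min. After washing, the pools were crosslinked with 0.1% formaldehyde, proximity-ligated with BsaI/T4 ligase for 1 h at 37 °C, PCR-amplified and sequenced on an Illumina NextSeq500.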

ELK1 = target: T2, ELK1 (Homo sapiens, UniProt P19419 1-428)
T2 sequence: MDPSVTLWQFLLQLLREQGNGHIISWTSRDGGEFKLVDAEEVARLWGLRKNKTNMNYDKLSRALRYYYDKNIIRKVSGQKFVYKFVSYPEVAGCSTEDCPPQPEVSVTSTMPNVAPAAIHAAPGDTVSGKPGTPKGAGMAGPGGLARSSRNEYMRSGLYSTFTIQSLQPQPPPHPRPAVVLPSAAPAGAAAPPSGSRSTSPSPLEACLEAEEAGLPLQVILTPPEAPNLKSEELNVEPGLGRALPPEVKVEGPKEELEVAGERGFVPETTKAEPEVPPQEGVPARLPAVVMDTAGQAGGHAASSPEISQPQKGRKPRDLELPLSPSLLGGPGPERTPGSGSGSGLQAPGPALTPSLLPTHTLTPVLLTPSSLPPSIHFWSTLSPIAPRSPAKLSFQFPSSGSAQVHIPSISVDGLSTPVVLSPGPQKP
Outline: as §1

GABPA = target: T3, GABPA (Homo sapiens, UniProt Q06546 1-454)
T3 sequence: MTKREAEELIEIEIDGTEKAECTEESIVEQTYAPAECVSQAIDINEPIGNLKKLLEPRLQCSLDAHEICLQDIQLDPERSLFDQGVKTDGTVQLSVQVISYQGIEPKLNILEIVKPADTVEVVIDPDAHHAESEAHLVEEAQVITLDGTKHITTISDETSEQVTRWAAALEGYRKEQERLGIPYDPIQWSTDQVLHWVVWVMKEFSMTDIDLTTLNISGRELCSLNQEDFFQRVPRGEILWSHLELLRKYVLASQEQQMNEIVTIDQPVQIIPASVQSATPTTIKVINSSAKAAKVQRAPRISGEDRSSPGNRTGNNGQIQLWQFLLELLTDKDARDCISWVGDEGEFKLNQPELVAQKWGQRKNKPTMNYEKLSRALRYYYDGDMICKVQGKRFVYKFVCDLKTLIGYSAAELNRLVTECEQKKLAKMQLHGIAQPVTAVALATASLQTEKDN
Outline: as §1

ERG = target: T4, ERG (Homo sapiens, UniProt P11308 1-479)
T4 sequence: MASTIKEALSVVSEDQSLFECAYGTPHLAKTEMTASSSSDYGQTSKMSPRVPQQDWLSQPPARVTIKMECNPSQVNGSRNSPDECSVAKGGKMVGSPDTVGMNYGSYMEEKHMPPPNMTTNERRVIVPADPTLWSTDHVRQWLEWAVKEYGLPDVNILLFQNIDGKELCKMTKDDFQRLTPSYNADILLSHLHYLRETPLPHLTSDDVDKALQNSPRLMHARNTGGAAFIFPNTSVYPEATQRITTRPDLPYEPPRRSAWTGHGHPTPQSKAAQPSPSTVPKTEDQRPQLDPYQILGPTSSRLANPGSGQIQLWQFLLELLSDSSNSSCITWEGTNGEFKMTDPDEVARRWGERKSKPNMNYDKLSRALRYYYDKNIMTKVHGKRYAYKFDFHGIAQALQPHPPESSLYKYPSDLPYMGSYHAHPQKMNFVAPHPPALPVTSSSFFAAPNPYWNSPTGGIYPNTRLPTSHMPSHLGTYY
Outline: as §1

ELF1 = ELF1 (Homo sapiens, UniProt P32519 1-619)
ELF1, sequence (P32519 whole entry): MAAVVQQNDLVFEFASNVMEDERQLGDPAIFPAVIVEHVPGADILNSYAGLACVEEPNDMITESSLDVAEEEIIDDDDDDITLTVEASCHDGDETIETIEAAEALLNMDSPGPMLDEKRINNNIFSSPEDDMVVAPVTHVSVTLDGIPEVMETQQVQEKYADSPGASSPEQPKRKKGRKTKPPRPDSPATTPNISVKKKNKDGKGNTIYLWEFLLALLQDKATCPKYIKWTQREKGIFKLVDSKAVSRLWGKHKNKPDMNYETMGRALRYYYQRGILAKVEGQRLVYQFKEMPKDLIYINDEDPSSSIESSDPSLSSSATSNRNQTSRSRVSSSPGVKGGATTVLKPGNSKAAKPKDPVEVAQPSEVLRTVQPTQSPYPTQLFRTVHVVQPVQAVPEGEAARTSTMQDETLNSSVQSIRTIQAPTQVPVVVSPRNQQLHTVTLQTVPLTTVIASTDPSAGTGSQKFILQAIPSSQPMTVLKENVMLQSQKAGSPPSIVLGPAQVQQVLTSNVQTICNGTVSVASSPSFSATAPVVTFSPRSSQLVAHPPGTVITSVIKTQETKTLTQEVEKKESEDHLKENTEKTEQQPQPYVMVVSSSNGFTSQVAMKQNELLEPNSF
Outline: as §1

EHF = target: T5, EHF (Homo sapiens, UniProt Q9NZC4 1-300)
T5 sequence: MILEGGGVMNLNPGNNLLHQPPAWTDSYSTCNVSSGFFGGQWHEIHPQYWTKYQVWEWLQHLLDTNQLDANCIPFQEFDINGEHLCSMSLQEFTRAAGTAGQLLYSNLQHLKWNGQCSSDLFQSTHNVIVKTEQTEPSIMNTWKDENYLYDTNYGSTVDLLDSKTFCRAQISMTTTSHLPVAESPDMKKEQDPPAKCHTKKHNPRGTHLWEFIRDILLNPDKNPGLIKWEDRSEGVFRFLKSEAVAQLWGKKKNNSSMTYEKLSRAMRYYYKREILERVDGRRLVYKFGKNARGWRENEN
Outline: as §1

SPI1 = SPI1 (Homo sapiens, UniProt P17947 1-270)
Outline: as §1

SPIB = SPIB (Homo sapiens, UniProt Q01892 1-262)
SPIB, sequence (Q01892 whole entry): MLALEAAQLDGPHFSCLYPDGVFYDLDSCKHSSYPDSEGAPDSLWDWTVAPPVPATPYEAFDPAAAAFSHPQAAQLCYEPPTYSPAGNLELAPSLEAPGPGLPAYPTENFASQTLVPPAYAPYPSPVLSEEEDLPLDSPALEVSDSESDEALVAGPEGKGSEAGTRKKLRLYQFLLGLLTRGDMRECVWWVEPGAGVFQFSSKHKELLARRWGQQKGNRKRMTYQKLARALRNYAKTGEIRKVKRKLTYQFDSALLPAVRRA
Outline: as §1

ELK3 = target: T6, ELK3 (Homo sapiens, UniProt P41970 1-407)
T6 sequence: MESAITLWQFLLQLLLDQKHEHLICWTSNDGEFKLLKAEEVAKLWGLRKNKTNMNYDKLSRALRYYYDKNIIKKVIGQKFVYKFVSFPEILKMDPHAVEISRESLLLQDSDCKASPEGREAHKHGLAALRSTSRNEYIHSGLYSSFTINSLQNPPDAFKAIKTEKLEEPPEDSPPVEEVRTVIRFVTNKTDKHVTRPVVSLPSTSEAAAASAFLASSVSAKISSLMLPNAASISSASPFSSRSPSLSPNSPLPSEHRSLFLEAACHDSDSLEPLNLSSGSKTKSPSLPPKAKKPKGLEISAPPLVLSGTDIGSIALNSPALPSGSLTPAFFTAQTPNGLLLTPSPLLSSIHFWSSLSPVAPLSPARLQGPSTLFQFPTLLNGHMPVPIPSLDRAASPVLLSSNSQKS
Outline: as §1

FEV = target: T7, FEV (Homo sapiens, UniProt Q99581 1-238)
T7 sequence: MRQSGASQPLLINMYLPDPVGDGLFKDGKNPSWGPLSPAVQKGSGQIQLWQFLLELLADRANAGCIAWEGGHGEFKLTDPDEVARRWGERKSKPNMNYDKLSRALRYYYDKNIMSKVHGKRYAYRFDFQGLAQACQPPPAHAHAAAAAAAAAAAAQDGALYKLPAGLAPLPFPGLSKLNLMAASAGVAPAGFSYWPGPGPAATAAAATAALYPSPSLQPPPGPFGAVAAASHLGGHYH
Outline: as §1

ETV5 = ETV5 (Homo sapiens, UniProt P41161 1-510)
ETV5, sequence (P41161 whole entry): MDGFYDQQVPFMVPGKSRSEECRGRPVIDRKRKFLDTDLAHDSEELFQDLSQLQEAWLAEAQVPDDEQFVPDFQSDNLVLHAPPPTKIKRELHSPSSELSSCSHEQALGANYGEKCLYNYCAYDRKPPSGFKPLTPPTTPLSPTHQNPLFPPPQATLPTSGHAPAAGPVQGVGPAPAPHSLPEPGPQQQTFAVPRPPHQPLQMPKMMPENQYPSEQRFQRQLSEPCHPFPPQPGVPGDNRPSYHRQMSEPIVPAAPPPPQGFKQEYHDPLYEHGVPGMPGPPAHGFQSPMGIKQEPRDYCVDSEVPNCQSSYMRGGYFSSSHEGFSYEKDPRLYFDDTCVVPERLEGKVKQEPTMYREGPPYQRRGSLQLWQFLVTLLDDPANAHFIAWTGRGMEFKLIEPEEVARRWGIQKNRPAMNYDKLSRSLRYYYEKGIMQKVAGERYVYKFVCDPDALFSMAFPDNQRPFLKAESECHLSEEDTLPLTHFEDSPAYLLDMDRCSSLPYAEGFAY
Outline: as §1

SPIC = target: T8, SPIC (Homo sapiens, UniProt Q8N5J4 1-248)
T8 sequence: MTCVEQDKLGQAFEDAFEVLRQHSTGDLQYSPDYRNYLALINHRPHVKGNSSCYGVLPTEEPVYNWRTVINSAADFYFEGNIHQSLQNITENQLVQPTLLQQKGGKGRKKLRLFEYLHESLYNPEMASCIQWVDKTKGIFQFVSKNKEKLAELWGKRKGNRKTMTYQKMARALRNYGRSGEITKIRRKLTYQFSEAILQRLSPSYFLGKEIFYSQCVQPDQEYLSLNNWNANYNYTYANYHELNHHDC
Outline: as §1

ELF4 = ELF4 (Homo sapiens, UniProt Q99607 1-663)
ELF4, sequence (Q99607 whole entry): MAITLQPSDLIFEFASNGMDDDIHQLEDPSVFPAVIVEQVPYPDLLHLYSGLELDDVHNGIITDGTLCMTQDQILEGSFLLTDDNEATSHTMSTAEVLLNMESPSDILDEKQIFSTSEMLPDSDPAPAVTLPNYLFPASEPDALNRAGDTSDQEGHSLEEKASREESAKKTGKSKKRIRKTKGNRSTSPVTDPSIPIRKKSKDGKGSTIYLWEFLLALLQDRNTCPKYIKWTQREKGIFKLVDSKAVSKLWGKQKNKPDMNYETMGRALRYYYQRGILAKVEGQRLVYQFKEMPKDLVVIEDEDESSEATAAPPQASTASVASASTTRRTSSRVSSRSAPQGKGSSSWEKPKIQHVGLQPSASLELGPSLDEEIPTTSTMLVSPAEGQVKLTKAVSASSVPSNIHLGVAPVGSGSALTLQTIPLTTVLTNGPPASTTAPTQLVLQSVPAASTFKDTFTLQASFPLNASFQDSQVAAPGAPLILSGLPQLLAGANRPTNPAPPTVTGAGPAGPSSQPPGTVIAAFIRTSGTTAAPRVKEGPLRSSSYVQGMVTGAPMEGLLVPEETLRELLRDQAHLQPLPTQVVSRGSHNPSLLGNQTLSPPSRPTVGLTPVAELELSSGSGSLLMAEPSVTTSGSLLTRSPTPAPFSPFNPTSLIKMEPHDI
Outline: as §1

ETV1 = ETV1 (Homo sapiens, UniProt P50549 1-477)
ETV1, sequence (P50549 whole entry): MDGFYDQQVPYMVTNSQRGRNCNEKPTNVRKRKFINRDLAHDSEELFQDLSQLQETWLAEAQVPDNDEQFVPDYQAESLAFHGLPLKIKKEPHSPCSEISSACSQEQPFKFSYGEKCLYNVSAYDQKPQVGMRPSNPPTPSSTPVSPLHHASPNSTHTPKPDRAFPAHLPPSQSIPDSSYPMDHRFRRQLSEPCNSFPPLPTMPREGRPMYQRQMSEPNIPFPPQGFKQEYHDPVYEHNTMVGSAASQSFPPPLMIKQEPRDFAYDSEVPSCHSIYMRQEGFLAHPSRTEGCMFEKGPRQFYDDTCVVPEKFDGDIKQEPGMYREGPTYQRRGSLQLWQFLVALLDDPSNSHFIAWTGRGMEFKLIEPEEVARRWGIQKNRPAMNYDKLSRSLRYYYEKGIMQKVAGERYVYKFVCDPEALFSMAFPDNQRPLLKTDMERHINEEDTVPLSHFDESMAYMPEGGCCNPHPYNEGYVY
Outline: as §1

ERF = target: T9, ERF (Homo sapiens, UniProt P50548 1-548)
T9 sequence: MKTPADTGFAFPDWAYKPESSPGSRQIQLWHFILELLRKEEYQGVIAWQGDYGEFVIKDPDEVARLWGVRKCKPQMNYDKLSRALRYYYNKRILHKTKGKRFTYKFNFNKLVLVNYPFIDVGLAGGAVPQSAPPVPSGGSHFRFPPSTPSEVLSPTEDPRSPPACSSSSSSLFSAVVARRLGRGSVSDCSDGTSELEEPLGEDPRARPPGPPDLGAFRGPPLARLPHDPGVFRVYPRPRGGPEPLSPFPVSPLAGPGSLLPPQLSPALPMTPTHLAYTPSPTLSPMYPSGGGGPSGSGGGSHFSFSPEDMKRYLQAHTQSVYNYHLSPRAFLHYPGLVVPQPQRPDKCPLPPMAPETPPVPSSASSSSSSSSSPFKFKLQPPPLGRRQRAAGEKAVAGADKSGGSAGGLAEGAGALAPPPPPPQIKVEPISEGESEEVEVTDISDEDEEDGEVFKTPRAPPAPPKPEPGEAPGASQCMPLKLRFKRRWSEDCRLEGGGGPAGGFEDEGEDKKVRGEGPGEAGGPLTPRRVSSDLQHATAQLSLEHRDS
Outline: as §1

ETV3L = target: T10, ETV3L (Homo sapiens, UniProt Q6ZN32 1-361)
T10 sequence: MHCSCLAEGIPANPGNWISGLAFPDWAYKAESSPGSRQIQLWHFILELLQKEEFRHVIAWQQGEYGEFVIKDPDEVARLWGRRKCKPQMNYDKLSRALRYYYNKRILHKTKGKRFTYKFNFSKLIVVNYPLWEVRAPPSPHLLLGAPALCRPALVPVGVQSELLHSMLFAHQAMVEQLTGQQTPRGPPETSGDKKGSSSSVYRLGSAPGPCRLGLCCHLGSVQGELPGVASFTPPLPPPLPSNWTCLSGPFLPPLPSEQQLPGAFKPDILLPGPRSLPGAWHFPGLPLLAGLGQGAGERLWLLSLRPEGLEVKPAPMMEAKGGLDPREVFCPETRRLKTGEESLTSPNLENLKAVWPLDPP
Outline: as §1

ETS2 = target: T11, ETS2 (Homo sapiens, UniProt P15036 1-469)
T11 sequence: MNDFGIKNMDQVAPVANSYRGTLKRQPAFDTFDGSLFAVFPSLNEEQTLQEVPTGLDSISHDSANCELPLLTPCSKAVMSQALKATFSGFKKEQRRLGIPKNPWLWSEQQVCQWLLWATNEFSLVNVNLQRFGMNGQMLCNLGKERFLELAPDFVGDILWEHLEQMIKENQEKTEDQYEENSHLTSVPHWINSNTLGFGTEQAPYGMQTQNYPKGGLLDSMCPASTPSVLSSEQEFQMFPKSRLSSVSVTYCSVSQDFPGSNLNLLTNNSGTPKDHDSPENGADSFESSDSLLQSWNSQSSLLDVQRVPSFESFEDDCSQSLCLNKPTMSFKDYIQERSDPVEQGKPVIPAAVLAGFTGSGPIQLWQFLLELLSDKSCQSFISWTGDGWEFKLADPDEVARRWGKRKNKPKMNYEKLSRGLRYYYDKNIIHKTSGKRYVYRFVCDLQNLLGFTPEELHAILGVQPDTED
Outline: as §1

SPDEF = target: T12, SPDEF (Homo sapiens, UniProt O95238 1-335)
T12 sequence: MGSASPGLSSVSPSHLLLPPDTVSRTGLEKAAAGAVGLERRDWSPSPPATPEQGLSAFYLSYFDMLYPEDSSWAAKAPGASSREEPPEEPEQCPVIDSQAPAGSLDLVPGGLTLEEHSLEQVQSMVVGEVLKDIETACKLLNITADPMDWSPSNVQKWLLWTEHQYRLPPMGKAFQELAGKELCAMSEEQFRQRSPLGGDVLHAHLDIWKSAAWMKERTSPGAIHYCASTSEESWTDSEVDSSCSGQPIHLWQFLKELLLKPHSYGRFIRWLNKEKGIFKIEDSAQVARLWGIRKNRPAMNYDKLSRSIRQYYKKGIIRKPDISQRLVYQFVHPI
Outline: as §1

ETV3 = target: T13, ETV3 (Homo sapiens, UniProt P41162-2 1-143)
T13 sequence: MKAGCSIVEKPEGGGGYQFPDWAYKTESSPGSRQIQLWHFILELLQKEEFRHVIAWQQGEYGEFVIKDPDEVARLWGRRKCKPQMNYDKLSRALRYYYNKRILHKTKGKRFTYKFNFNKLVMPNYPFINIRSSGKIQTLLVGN
Outline: as §1

ETV6 = ETV6 (Homo sapiens, UniProt P41212 1-452)
ETV6, sequence (P41212 whole entry): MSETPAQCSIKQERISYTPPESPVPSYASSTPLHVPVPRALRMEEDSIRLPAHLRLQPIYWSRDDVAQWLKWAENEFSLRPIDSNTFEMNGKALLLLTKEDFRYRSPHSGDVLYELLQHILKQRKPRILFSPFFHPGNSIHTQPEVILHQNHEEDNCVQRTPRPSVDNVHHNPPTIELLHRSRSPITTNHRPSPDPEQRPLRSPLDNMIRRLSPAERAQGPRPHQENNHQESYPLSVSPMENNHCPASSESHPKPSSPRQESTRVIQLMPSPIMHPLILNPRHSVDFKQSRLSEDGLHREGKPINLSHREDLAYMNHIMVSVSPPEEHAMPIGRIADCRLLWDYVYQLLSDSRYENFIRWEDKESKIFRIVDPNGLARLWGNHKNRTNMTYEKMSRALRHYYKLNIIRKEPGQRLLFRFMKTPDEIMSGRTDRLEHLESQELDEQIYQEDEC
Outline: as §1

## ACGTTG
FLI1
  binding signal: 1.14 fold enrichment (6-mer frequency, TF over GST control)
ELK1
  binding signal: 1.11 fold enrichment (6-mer frequency, TF over GST control)
GABPA
  binding signal: 1.05 fold enrichment (6-mer frequency, TF over GST control)
ERG
  binding signal: 1.05 fold enrichment (6-mer frequency, TF over GST control)
ELF1
  binding signal: 1.03 fold enrichment (6-mer frequency, TF over GST control)
EHF
  binding signal: 1.07 fold enrichment (6-mer frequency, TF over GST control)
SPI1
  binding signal: 1.08 fold enrichment (6-mer frequency, TF over GST control)
SPIB
  binding signal: 1.02 fold enrichment (6-mer frequency, TF over GST control)
ELK3
  binding signal: 1.01 fold enrichment (6-mer frequency, TF over GST control)
FEV
  binding signal: 1.07 fold enrichment (6-mer frequency, TF over GST control)
ETV5
  binding signal: 1.03 fold enrichment (6-mer frequency, TF over GST control)
SPIC
  binding signal: 1.28 fold enrichment (6-mer frequency, TF over GST control)
ELF4
  binding signal: 1.13 fold enrichment (6-mer frequency, TF over GST control)
ETV1
  binding signal: 1.06 fold enrichment (6-mer frequency, TF over GST control)
ERF
  binding signal: 1.07 fold enrichment (6-mer frequency, TF over GST control)
ETV3L
  binding signal: 1.08 fold enrichment (6-mer frequency, TF over GST control)
ETS2
  binding signal: 1.07 fold enrichment (6-mer frequency, TF over GST control)
SPDEF
  binding signal: 1.17 fold enrichment (6-mer frequency, TF over GST control)
ETV3
  binding signal: 1.11 fold enrichment (6-mer frequency, TF over GST control)
ETV6
  binding signal: 1.11 fold enrichment (6-mer frequency, TF over GST control)
